# Measurements: PubChem BioAssay AID623923 (Vanderbilt Specialized Chemistry Center, 2012)
# Active and inactive are the calls of the source. How the calls were made is not given here.
# Assay: PubChem AID 623923
# Conditions: Ricerca radioligand binding panel, % inhibition, at 10 µM, stronger effect = higher value
smiles,measurement,setting,value
COc1ccc(C)c2sc(NC(=O)c3ccncc3)nc12,inhibition,5-HT2B binding,70%
same,inhibition,DAT transporter binding,13%
same,inhibition,GABA-A muscimol site binding,47%
same,inhibition,NET transporter binding,18%
same,inhibition,PAF receptor binding,34%
same,inhibition,adenosine A2A binding,100%
same,inhibition,adenosine A3 binding,99%
same,"inhibition of radioligand binding, adenosine A1",,91% (active)
same,inhibition,hERG binding,13%
same,inhibition,muscarinic M1 binding,-3%
same,inhibition,muscarinic M2 binding,-2%
same,inhibition,muscarinic M3 binding,3%
same,inhibition,sigma 1 binding,39%
